Screening data as filed in PubChem BioAssay.
CHRM1 antagonist – human CHRM1 antagonism; inhibition, % at 3 µM; P11229; CHO-K1 hM1, Fluo-8 calcium fluorescence, ACh EC80 antagonist; actives 1.3% (n = 360,000);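 active = percent inhibition above its own plate's cutoff, namely the mean of that plate's compound wells plus 3 SD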;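 note: peak over basal fluorescence ratio during 140 s after agonist addition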
Target sequence (P11229 whole entry, looked up): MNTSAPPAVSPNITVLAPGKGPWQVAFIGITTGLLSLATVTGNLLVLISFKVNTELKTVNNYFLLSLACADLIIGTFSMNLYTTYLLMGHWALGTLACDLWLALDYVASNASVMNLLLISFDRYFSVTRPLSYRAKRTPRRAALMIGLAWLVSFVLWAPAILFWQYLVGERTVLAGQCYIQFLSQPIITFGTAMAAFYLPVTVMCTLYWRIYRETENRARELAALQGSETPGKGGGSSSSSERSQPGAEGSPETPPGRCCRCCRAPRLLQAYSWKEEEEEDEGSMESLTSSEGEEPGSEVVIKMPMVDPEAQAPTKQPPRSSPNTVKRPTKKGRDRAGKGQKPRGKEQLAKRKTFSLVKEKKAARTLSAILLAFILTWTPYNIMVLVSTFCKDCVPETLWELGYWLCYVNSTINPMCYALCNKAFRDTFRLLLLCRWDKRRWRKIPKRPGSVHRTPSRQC
M1 PAM parental – M1 PAM counterscreen hit in parental CHO-K1 cells; ATP EC20, Fluo-8 calcium fluorescence; 0% at ATP EC20, 100% at ATP max; activation, % at 3 µM; AID 602247; actives 0.02% (n = 360,000);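 active = activation above the run cutoff, the mean activation of all test compounds plus 3 SD, cut at about 40% in these data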;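 note: peak over basal fluorescence ratio in a 140 s read after ATP addition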
M1 ag parental – nonselective activator or artifact in parental CHO-K1 cells | Fluo-8 calcium fluorescence; scaled to maximal ATP response, vehicle zero | activation, % at 3 µM | actives 0.48% (n = 360,000); in the data active = activation above about 15%;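 note: untransfected CHO-K1 host cells lacking M1 receptor as counterscreen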
CHRM1 agonist – activates human CHRM1 receptor; P11229; CHO-K1 hM1, Fluo-8 calcium fluorescence, agonist mode; 0% DMSO, 100% acetylcholine EC100; activation, % at 3 µM; actives 0.33% (n = 360,000); AID 588814;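 active = activation above the run's mean compound activation plus 3 SD, cut at about 16% in these data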;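 note: peak over basal fluorescence ratio within a 140 s kinetic read after compound addition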
CHRM1 PAM – human CHRM1 positive allosteric modulation; activation, % at 3 µM; actives 0.088% (n = 360,000); AID 588819; CHO-K1 hM1, Fluo-8 calcium fluorescence, ACh EC20; 0% = ACh EC20, 100% = maximal ACh; P11229; in the data active = activation above about 19%, passing the limit was not always enough
CHO-K1 Ca antag – counter-screen for M1 antagonists: effect in parental CHO-K1 cells. ATP-induced calcium, Fluo-8 fluorescence. actives 0.6% (n = 360,000). inhibition, % at 3 µM. AID 602250;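 active = inhibition above a per-plate cutoff, the plate's mean sample inhibition plus 3 SD, cut at about 24% in these data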
Numbers stand for hits; . = inactive; / = not tested or not shown. Most compounds without a hit are left out; they make up all but 2.3% or so of the library.

SMILES	CHRM1 antagonist	M1 PAM parental	M1 ag parental	CHRM1 agonist	CHRM1 PAM	CHO-K1 Ca antag
Cc1ccc(N(CC(=O)NCC2CCCO2)C(=O)Cn2nnc(-c3cccs3)n2)cc1 (stereo not given)	.	.	.	.	.	.
Cc1ccc(S(=O)(=O)NCCCNc2ccc([N+](=O)[O-])cc2)cc1	.	.	20.6	.	.	.
COc1ccc(CN(Cc2ccccn2)S(=O)(=O)c2ccc(-n3cnnn3)c(OC)c2)cc1	.	.	.	.	.	.
Cc1ccc(NC(=O)[C@@H]2O[C@H](CO)[C@@H](O)[C@H]2O)cc1C(F)(F)F	.	.	.	.	.	.
COc1ccc(C(=O)Nc2c3c(nn2-c2ccc(Cl)cc2)CS(=O)(=O)C3)cc1	.	.	.	.	.	.
COc1ccccc1NC(=O)C(C)N(C)Cc1ccc(Cl)s1 (stereo not given)	.	48	.	.	.	.
NC(=O)c1nc(-c2ccco2)nc2c1[nH]c(=O)n2-c1ccc(Cl)c(Cl)c1	.	.	.	.	.	.
CC12CCC(C)(O1)C1C(=O)N(c3nccs3)C(=O)C12 (stereo not given)	.	.	.	.	.	.
Cc1nc2c(s1)sc1ccccc12	.	.	.	.	.	24.4
Cc1ncc(CN2CCCCC2C(=O)Nc2ccc(Oc3ccccc3)nc2)cn1 (stereo not given)	.	.	.	.	.	.
c1ccc(Oc2cc(-c3ccccc3)nc(-c3ccccc3)n2)cc1	.	.	.	.	25.6	.
Cc1cccc(CN(C)C)c1CC(O)(c1ccccc1)c1ccccc1	.	.	.	.	.	.
Cc1c(C(=O)NCc2cccc([N+](=O)[O-])c2)sc(=O)n1Cc1ccccc1F	66.8	.	.	.	.	.
CC(OC(=O)Cn1[nH]c(=O)c2ccccc2c1=O)C(=O)c1ccccc1 (stereo not given)	.	.	.	.	.	24
CN(C)C(CNC(=O)CCc1nc2cc(Cl)ccc2n(Cc2ccccc2)c1=O)c1ccccc1 (stereo not given)	27.0	.	.	.	.	.
O=C(CSc1nc(=O)n(CCCN2CCOCC2)c2c1CCCC2)Nc1cccc([N+](=O)[O-])c1	.	.	.	.	.	.
CC(Sc1nncs1)C(=O)Nc1ccc2c(c1)OCCO2 (stereo not given)	.	.	.	.	.	24.9
CCCSC(=S)c1c(C)[nH]n(-c2ccccc2)c1=O	.	.	16	.	.	.
COCCNC(=O)c1cc2c(c(-c3cccc(-c4cc5ccccc5o4)c3)n1)[C@@H](CCO)N(S(=O)C(C)(C)C)C2 (stereo not given in full)	.	.	.	.	.	.
O=C(NC1CCC1)C1CCC(=O)N(Cc2ccc(Cl)cc2)C1 (stereo not given)	.	.	.	.	.	.
Cc1c(C(=O)NCc2ccc(C(C)C)cc2)sc(=O)n1Cc1ccc(S(=O)(=O)N(C)C)cc1	33.9	.	.	.	.	.
CC(=O)Nc1ccc(S(=O)(=O)N(C)c2ccc(OCC(=O)Nc3ccccc3C(C)=O)cc2)cc1	35.5	.	.	.	.	.
Cn1cc(-c2ccccc2C(=O)O)c(=O)c2cc(Cl)ccc21	.	.	.	.	.	.
COc1ccc(C2=NOC(Cn3nc(C(=O)NCc4ccc(C)cc4)cc3-c3ccccc3)C2)cc1 (stereo not given)	.	.	.	.	.	.
C=CCN1C(=O)S/C(=C/c2ccc(Sc3nc4ccccc4[nH]3)o2)C1=O	.	.	.	.	.	26
SMILES	CHRM1 antagonist	M1 PAM parental	M1 ag parental	CHRM1 agonist	CHRM1 PAM	CHO-K1 Ca antag
O=c1cc2c(c(-c3ccccc3)n1Cc1ccccc1)[C@@H](CCO)NC2	.	.	.	.	.	.
Cc1cccc(OCc2nn[nH]n2)c1C	.	.	.	.	.	.
CC(C)N(CC#CC(O)(c1ccccc1)c1ccccc1)C(C)C	100.3	.	.	.	.	.
c1ccc(COc2ccc(CN3CCN(c4ccccn4)CC3)cc2)cc1	32	.	.	.	.	.
COc1ccc(CCn2c(C)cc(C(=O)CSc3nnnn3-c3ccccc3)c2C)cc1	.	.	.	.	.	23.7
O=C(Cn1c2ccccc2c(=O)c2ccccc21)Nc1ccccc1F	.	.	.	.	.	.
NS(=O)(=O)c1cccc(NC(=O)CSc2nnc(-c3ccncc3)n2C2CC2)c1	.	.	.	.	.	.
CCN(CC)c1ccc(/C=C(\C#N)C(=O)c2ccc(Br)cc2)cc1	85	.	110	178	.	74
O=C(CNC(=O)N1CC(=O)Nc2ccccc21)Nc1ccc(Cl)cc1Cl	.	.	.	.	.	.
Cc1cccc(C)c1NC(=O)C(=O)NCCc1c[nH]c2ccccc12	.	.	.	17	.	.
CCOC(=O)C1CCCN(C(=O)Nc2ccccc2)C1 (stereo not given)	.	.	.	54	.	.
CCn1c(=O)c(C(=O)NNC(=O)c2ccccc2Br)c(O)c2ccccc21	.	.	17	.	.	.
CC(C)(C)c1ccc(OCCCNC2CCCC2)cc1	22	.	.	.	.	.
O=C(Cn1nc(C(=O)O)c2ccccc2c1=O)Nc1cccc(S(=O)(=O)N2CCCCCC2)c1	.	.	.	.	.	.
COc1ccccc1N=C1NC(=O)/C(=C/c2ccc(N(C)C)cc2)S1	.	.	32.3	22.2	.	28.9
Nc1nonc1-n1nnc(C(=O)N/N=C/c2ccc(F)cc2)c1-c1ccc2c(c1)OCO2	.	.	.	.	.	.
O=C(Nc1ccc(S(=O)(=O)N2CCCc3ccccc32)cc1)C1CCCO1 (stereo not given)	39.8	.	.	.	.	.
Fc1ccc(-n2cc(-c3ccccc3)c3c(N4CCOCC4)ncnc32)cc1	33	.	.	.	.	.
Cc1ccc(NC(=O)Cn2c(=O)cnc3ccccc32)cc1S(=O)(=O)N1CCOCC1	.	.	.	.	.	.
O=C1NC2(c3ccccc3)NC(=O)NC2(c2ccccc2)N1 (stereo not given)	.	.	.	.	.	.
CN1/C(=C\C(=O)c2cncc(Br)c2)C(C)(C)c2ccccc21	.	.	.	.	.	24
OCC[C@@H]1C[C@@H](O)[C@H](O)[C@]2(Cc3ccccc3O2)O1	.	.	.	.	.	.
COc1ccccc1C1CCN(Cc2cccc(C(=O)N3CCC(O)CC3)c2)CC1	.	.	.	.	.	.
CCOc1cccc(-c2c(C(=O)N/N=C/c3ccncc3)nnn2-c2nonc2N)c1	.	.	.	.	.	.
